Spn MK inh: S. pneumoniae MK inhibitors, primary screen, biochemical, PK/LDH-coupled NADH absorbance; mevalonate kinase [Streptococcus pneumoniae D39]; AID 555, 2006; purified MK, PK/LDH-coupled NADH absorbance 340 nm; 65,000 tested, 0.48% active; inhibition, % at 10 µM;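 active = ranked among the strongest by inhibition in the single 10 µM screen, a fixed top-ranked set picked for dose follow-up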
NADH enzymes: inhibitors of PK/LDH coupling enzymes, profiling panel, artefact control, biochemical, MLSMR library | coupled PK/LDH NADH assays, four targets | IC50, µM (series often up to 10 µM), inactives show at the highest dose inhibition | 65,000 tested, 0.02% active | AID 774, 2007;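 active = single-dose screening hits from any of four coupled enzyme assays that gave an IC50 when retested across doses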;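 note: the DPM-DC format reads NADH fluorescence rather than 340 nm absorbance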
Spn PMK inh: S. pneumoniae PMK inhibitors, primary screen, biochemical, mevalonate pathway, pilot trial included. phosphomevalonate kinase (Streptococcus pneumoniae D39). purified PMK, PK/LDH-coupled NADH absorbance 340 nm. inhibition, % at 10 µM. 65,000 tested, 0.49% active;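 active = top-ranked compounds by inhibition in the single 10 µM screen, taking a fixed number of the strongest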;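 note: 0% = full reaction with DMSO carrier and 100% = background rate without enzyme reaction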
Spn DPM-DC inh: S. pneumoniae DPM-DC inhibitors, primary screen, biochemical, PK/LDH-coupled NADH fluorescence; purified DPM-DC; calls only at 10 µM; 65,000 tested, 0.49% active;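 active = the 320 compounds with the highest percent inhibition in the single-dose primary screen, excluding strongly autofluorescent ones, cut at about 32% in these data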;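 note: kinetic rate of NADH fluorescence loss reporting ADP formed by the decarboxylase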
Autofluor 339: intrinsic fluorescence of library compounds, ex339/em460 – biochemical, MLSMR library, data from DPM-DC assay, artefact control, profiling panel; compound autofluorescence, ex339/em460 nm, NADH buffer; stronger effect = higher value; 1 = no-compound wells, NADH background; fluorescence fold increase at 10 µM; 65,000 tested, 5.5% active; AID 709, 2007;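 active = at 10 µM, mean starting fluorescence two-fold or more over control wells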;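 note: signal is the first read of a kinetic run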
* = called active by the depositor; i = inactive; . = no result shown; + = active, no number. A selection: hits, their analogues and other compounds. The true share with any hit is near 6.6%.

SMILES	Spn MK inh	NADH enzymes	Spn PMK inh	Spn DPM-DC inh	Autofluor 339
CCOC(=O)Nc1ccc2c(C)cc(=O)oc2c1	12	9%	5	.	3.7*
CCOc1ccc(S(=O)(=O)NCC2CCCO2)c2cccnc12 (stereo unspecified)	6	4%	0	i	2.2*
CCOC(=O)c1[nH]c2ccc(OCC)cc2c1NC(=O)CN1CCC2(CC1)OCCO2	3	7%	10	.	3.9*
CC(C)n1nnnc1SCC(=O)Nc1ccccc1N1CCOCC1	2	5%	+	i	1
COC(=O)c1ccc(S(=O)(=O)N(Cc2cc3cc4c(cc3[nH]c2=O)OCO4)C2CCCCC2)cc1	10	6%	2	.	3.6*
COc1cccc(-c2cc(C(F)(F)F)nc(N3CCCCC3)n2)c1	8	3%	0	i	1.4
CCc1ccc(NC(=O)c2cnc3scc(C)n3c2=O)cc1	14	26%	4	+	1.2
CCN1CCN(C(c2cccs2)C(C)NC(=O)c2cccnc2)CC1 (stereo unspecified)	0	6%	17	i	1.1
CC(=O)c1ccc(N2CCN(C(=O)c3ccc(NC(=O)C4CCCO4)cc3)CC2)cc1 (stereo unspecified)	9	6%	5	i	1.1
COC(=O)c1ccccc1S(=O)(=O)N(Cc1ccco1)Cc1cc2cc(OC)ccc2[nH]c1=O	10	15%	15	i	2.1*
COC(=O)c1[nH]c2cccc(OC)c2c1NC(=O)CN1CCN(c2cccc(OC)c2)C(C)C1 (stereo unspecified)	4	13%	10	i	3*
CCOC(=O)c1nnn(-c2nonc2N)c1-c1cccs1	0	6%	18	i	1.1
O=C(C1CCCN1C(=O)c1cccs1)N1CCN(Cc2ccc3c(c2)OCO3)CC1 (stereo unspecified)	2	7%	18	i	1.1
CCCCn1nc(NC(=O)c2cccs2)c2cc3ccccc3nc21	14	10%	5	.	2.2*
Cc1nnc(SCCN2CCOCC2)n1C	52*	18%	0	i	1.1
CCn1c(SCC(=O)Nc2ccc(Cl)cc2)nnc1C1CC1	4	9%	58*	i	1
COc1ccc(-c2nc(C#N)c(NCCN(C)C)o2)cc1	6	8%	9	.	2.1*
O=C(COc1ccc(Cl)cc1Cl)NC1CCSC1=O (stereo unspecified)	0	2%	7	i	1.1
CC(C)c1cc(=O)oc2c3c4c(cc12)CCCN4CCC3	6	5%	4	.	2.1*
CCCc1cc(=O)oc2c(CN3CCCC3)c(O)c(Cl)cc12	0	3%	6	.	2.4*
COCCCn1c(=S)[nH]c2ccc(N3CCOCC3)cc2c1=O	4	17%	15	+	3.8*
COC(=O)CCn1nnc(-c2ccc(C(C)C)cc2)n1	1	7%	8	i	3*
Cc1ccc(OCCCN(C)C)c(Br)c1	45*	19%	13	i	1.1
Cc1cc(NCCN2CCOCC2)n2c(nc3ccccc32)c1C#N	15	11%	7	.	3.7*
O=C(Nc1scc(-c2ccc(F)cc2)c1C(=O)O)c1ccco1	8	3%	0	i	1.1
SMILES	Spn MK inh	NADH enzymes	Spn PMK inh	Spn DPM-DC inh	Autofluor 339
COc1ccc(CNc2nc3nc(C)cc(C)n3n2)cc1OC	4	1%	5	i	1.1
CCCc1cc(=O)n2[nH]c(C)cc2n1	0	7%	12	i	1.2
CN(Cc1ccccc1)Cc1c[nH]c2ccccc12	0	10%	5	i	1
CN1C(=O)c2cccc3c(S(=O)(=O)Nc4ccccn4)ccc1c23	4	6%	7	i	1.3
Cc1cnc(-c2nnc(N(C)C(=O)C3CCCO3)s2)cn1 (stereo unspecified)	21	20%	16	i	2.3*
COc1cc2c(C#N)c(N3CCc4ccccc4C3)nc(N)c2c(N)n1	0	0%	0	.	2.2*
COc1ccc(-c2cc(C(=O)Nc3ccccc3SC)no2)cc1OC	3	5%	10	i	2.2*
CS(=O)(=O)Nc1ccc(N2CCCCC2)c(Cl)c1	14	8%	8	i	1.1
Cc1cc(C)c2c(N)c(C(=O)NCc3ccco3)sc2n1	15	10%	4	.	2.1*
CC[N+](C)(C)c1cccc(O)c1	4	1%	4	i	1
CCOC(=O)c1[nH]c2cc(OC)c(OC)cc2c1NC(=O)c1ccc2c(c1)OCO2	3	6%	14	i	1.2
O=c1c(-c2ccccc2)c(O)c2cccc3c2n1CCC3	43*	62%	66*	+	1.4
c1ccc(Cn2nnnc2C(c2cccnc2)N2CCN(c3ccccc3)CC2)cc1 (stereo unspecified)	0	4%	11	i	1
O=C(Nc1c(-c2ccccc2)nc2ccccn12)c1ccco1	5	2%	4	i	1.1
COc1ccc(CN2CCN(C(=O)CC(C)C)CC2)c(OC)c1OC	53*	18%	1	i	1.1
O=c1cc(-c2ccccc2)[nH]n1-c1nc2ccccc2s1	3	6%	16	i	1.1
Cc1cccn2c(=O)c3cc(C(=O)N4CCc5ccccc54)n(C)c3nc12	8	9%	10	i	2.5*
CCC(=O)c1cc(F)c(N2CCN(S(=O)(=O)c3ccc(C)cc3)CC2)cc1C	1	0%	0	i	1.1
O=c1c2ccccc2sn1-c1ccc(S(=O)(=O)N2CCCCC2)cc1	10	11%	10	+	1
CC1(C)NC(=O)N(CNc2cc(Cl)ccc2Cl)C1=O	6	3%	15	i	1.1
Cc1cccc(NS(=O)(=O)c2ccccc2)n1	6	4%	1	.	2.1*
COc1ccc2[nH]c(=O)c(CN(CCO)S(=O)(=O)c3ccc4c(c3)OCCO4)cc2c1	10	4%	1	i	2.1*
C=CCn1c(=N)c(C(=O)NCCCOC)cc2c(=O)n3ccccc3nc21	10	14%	18	.	3.7*
COc1ccc2c(c1OC)C(=O)N1c3ccccc3C(=O)N(c3ccccc3)C21 (stereo unspecified)	12	4%	0	i	1.1
O=c1[nH]c(Cn2nnc(-c3ccccc3)n2)nc2scc(-c3ccccc3)c12	0	3%	10	i	1.1
Cc1cccn2c(=O)c3cc(C(=O)Nc4ccc(N(C)C)cc4)n(C)c3nc12	5	4%	7	i	1.3
